# Data as given in PubChem BioAssay (EPA / NIEHS).
# Active and inactive are the calls of the source. Rule for the calls: active = hit-call score of the fitted dose curve at least 0.9, where 1 is the maximum; inactive = score below 0.9.
# How the values were obtained:
# [1] = read-out: Monocyte Chemoattractant Protein-1 (MCP1), CCL2 (gene 6347); experiment: BSK_3C_MCP1: BioMAP Diversity Plus: 3C Assay for Monocyte Chemoattractant Protein-1 (MCP1) Biomarker Activity (AID 2283017); details: primary human endothelial cells (HUVEC); actives raise or lower the signal
# Method in brief: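 MCP-1 was measured by ELISA 24 h after dosing in primary HUVEC 3C cultures and fitted in both directions relative to DMSO; cytotoxicity was checked by SRB total-protein staining in parallel wells.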
# [2] = read-out: Monocyte Chemoattractant Protein-1 (MCP1), CCL2 (gene 6347); experiment: BSK_4H_MCP1: BioMAP Diversity Plus: 4H Assay for Monocyte Chemoattractant Protein-1 (MCP1) Biomarker Activity (AID 2283018); details: primary human endothelial cells (HUVEC); actives raise or lower the signal
# Method in brief: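 Human umbilical vein endothelial cells (4H system) dosed with chemical; MCP-1 measured by ELISA 24 h after dosing. Bidirectional curve fitting against DMSO negative control as baseline; parallel SRB total-protein staining tracks overt cytotoxicity.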
# [3] = read-out: Interleukin-8 (IL8), CXCL8 (gene 3576); experiment: BSK_3C_IL8: BioMAP Diversity Plus: 3C Assay for Interleukin-8 (IL8) Biomarker Activity (AID 2283020); details: primary human endothelial cells (HUVEC); actives raise or lower the signal
# Method in brief: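 Primary human umbilical vein endothelial cells (3C system) were exposed to test chemical for 24 h, then IL-8 was quantified by ELISA. Responses were fitted bidirectionally against DMSO vehicle as baseline.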
# [4] = read-out: Monokine induced gamma interferon (MIG), CXCL9 (gene 4283); experiment: BSK_3C_MIG: BioMAP Diversity Plus: 3C Assay for Monokine induced gamma interferon (MIG) Biomarker Activity (AID 2283021); details: primary human endothelial cells (HUVEC); actives raise or lower the signal
# Method in brief: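 Primary human umbilical vein endothelial cells in the 3C system were exposed to chemical for 24 h, after which MIG was quantified by ELISA. Activity was fitted bidirectionally against DMSO as negative control and baseline.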
# [5] = BSK_3C_SRB: Viability Assessment in the BioMAP Diversity Plus: 3C Assay (AID 2283023); details: primary human endothelial cells (HUVEC);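 note: fitted both ways against DMSO so a hit may be signal rise or drop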
# Method in brief: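 Cytotoxicity readout in parallel HUVEC 3C cultures: after 24 h compound exposure, cells fixed with 10% TCA, stained with 0.1% SRB and read at 560 nm. Gain or loss relative to DMSO fitted.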
# [6] = read-out: Matrix Metallopeptidase 1 (MMP1), MMP1 (gene 4312); experiment: BSK_BE3C_MMP1: BioMAP Diversity Plus: BE3C Assay for Matrix Metallopeptidase 1 (MMP1) Biomarker Activity (AID 2283024); details: primary human bronchial epithelial cells; actives raise or lower the signal
# Method in brief: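 Primary human bronchial epithelial cells were dosed with test chemicals, and MMP1 levels were measured by ELISA 24 h later. Data were fitted bidirectionally against DMSO as the negative control and activity baseline.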
# [7] = BSK_3C_Vis: BioMAP Diversity Plus: 3C Assay for Morphology Visualization (AID 2283025); details: primary human endothelial cells (HUVEC);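 note: fitted both ways so gain or loss versus DMSO counts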
# Method in brief: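 Human umbilical vein endothelial cells in the 3C system were imaged by light microscopy 24 h after chemical dosing to record cell morphology. Activity was fitted bidirectionally against DMSO as negative control and baseline; the endpoint serves as a background control.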
# [8] = BSK_4H_SRB: Viability Assessment in the BioMAP Diversity Plus: 4H Assay (AID 2283027); details: primary human endothelial cells (HUVEC);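 note: cells exposed to compound for 24 h before staining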
# Method in brief: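 Human umbilical vein endothelial cells were dosed with chemical and, after 24 h, fixed with 10% TCA, stained with 0.1% sulforhodamine B, and read at 560 nm to give total protein as a cytotoxicity measure. Bidirectional fitting relative to DMSO control.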
# [9] = read-out: Thrombomodulin, THBD (gene 7056); experiment: BSK_3C_Thrombomodulin: BioMAP Diversity Plus: 3C Assay for Thrombomodulin Biomarker Activity (AID 2283029); details: primary human endothelial cells (HUVEC); actives raise or lower the signal
# Method in brief: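 Primary human umbilical vein endothelial cells (3C system) were exposed to chemical for 24 h, then thrombomodulin levels were measured by ELISA. Activity was fitted bidirectionally against the DMSO negative control as baseline.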
# [10] = read-out: Urokinase-type plasminogen activator receptor (uPAR), PLAUR (gene 5329); experiment: BSK_4H_uPAR: BioMAP Diversity Plus: 4H Assay for Urokinase-type plasminogen activator receptor (uPAR) Biomarker Activity (AID 2283030); details: primary human endothelial cells (HUVEC); actives raise or lower the signal
# Method in brief: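 uPAR level read by ELISA on HUVEC cultures (BioMAP 4H) 24 h post-dosing, analyzed for gain or loss relative to DMSO. Parallel SRB staining assessed overt cytotoxicity.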
# [11] = read-out: Human Leukocyte Antigen - DR isotype (HLADR), HLA-DRA (gene 3122); experiment: BSK_3C_HLADR: BioMAP Diversity Plus: 3C Assay for Human Leukocyte Antigen - DR isotype (HLADR) Biomarker Activity (AID 2283019); details: primary human endothelial cells (HUVEC); actives raise or lower the signal;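 for outcome: ELISA of cell-surface HLA-DR on HUVEC 24 h after dosing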
# Method in brief: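 Bidirectional fitting against DMSO was applied to the HLA-DR ELISA signal from human umbilical vein endothelial cells, 24 h post-dose. Cytotoxicity came from parallel SRB total-protein staining; 3C proliferation was counted by SRB at 48 h.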
# [12] = read-out: Interleukin-1 alpha (IL1a), IL1A (gene 3552); experiment: BSK_BE3C_IL1a: BioMAP Diversity Plus: BE3C Assay for Interleukin-1 alpha (IL1a) Biomarker Activity (AID 2283016); details: primary human bronchial epithelial cells; actives raise or lower the signal
# Method in brief: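 Human primary bronchial epithelial cells (BE3C system) were dosed with compound and IL-1a measured by ELISA 24 h later. Activity was fitted bidirectionally against DMSO baseline; cytotoxicity was tracked in parallel cultures by SRB total-protein staining.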
# [13] = BSK_BE3C_SRB: Viability Assessment in the BioMAP Diversity Plus: BE3C Assay (AID 2283028); details: primary human bronchial epithelial cells;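 for AC50: fitted both ways so AC50 may mark signal gain or loss versus DMSO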
# Method in brief: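 Cytotoxicity read-out: SRB (0.1%) staining of TCA-fixed (10%) human lung bronchial epithelial cells, absorbance 560 nm, 24 h post-dosing. Curves fitted both directions relative to DMSO.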
# [14] = read-out: Pselectin, SELP (gene 6403); experiment: BSK_4H_Pselectin: BioMAP Diversity Plus: 4H Assay for Pselectin Biomarker Activity (AID 2283026); details: primary human endothelial cells (HUVEC); actives raise or lower the signal
# Method in brief: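 Primary human umbilical vein endothelial cells were exposed to test chemical for 24 h, then cell-surface P-selectin was quantified by ELISA. Activity was fitted bidirectionally against DMSO as negative control and baseline.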
# [15] = read-out: E-selectin (Homo sapiens) (UniProt P16581); experiment: BSK_3C_Eselectin: BioMAP Diversity Plus: 3C Assay for Eselectin Biomarker Activity (AID 2283015); details: primary human endothelial cells (HUVEC); actives raise or lower the signal;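 for outcome: cell surface E-selectin protein quantified by ELISA 24 h after dosing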
# Method in brief: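 E-selectin ELISA readout, fitted bidirectionally relative to DMSO, taken 24 h post-dosing in HUVEC cultures of the 3C system. Overt cytotoxicity tracked with sulforhodamine B staining of parallel wells.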
# E-selectin (Homo sapiens), sequence (P16581 whole entry, looked up): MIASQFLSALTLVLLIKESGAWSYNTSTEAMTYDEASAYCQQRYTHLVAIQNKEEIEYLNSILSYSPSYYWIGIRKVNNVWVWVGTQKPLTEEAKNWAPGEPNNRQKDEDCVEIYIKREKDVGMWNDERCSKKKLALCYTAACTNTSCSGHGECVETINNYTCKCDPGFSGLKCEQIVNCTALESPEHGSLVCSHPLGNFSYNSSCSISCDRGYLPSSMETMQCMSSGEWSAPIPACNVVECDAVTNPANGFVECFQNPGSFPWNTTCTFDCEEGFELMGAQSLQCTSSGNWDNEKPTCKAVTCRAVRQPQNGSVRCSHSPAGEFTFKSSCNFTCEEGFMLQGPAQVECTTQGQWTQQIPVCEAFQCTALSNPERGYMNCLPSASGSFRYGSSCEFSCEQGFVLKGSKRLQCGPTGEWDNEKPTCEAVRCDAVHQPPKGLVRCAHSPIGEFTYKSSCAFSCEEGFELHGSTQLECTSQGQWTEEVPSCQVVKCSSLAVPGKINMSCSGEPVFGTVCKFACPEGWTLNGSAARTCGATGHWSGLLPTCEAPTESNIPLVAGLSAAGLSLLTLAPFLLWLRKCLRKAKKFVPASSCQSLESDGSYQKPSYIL
smiles,measurement,setting,value
[O-][Cl+]O,outcome,[1],inactive
same,outcome,[2],inactive
same,outcome,[3],inactive
same,outcome,[4],inactive
same,outcome,[5],inactive
same,outcome,[6],inactive
same,outcome,[7],inactive
same,outcome,[8],inactive
same,outcome,[9],inactive
same,outcome,[10],inactive
O=P(OCCCl)(OCCCl)OCCCl,outcome,[1],inactive
same,outcome,[2],inactive
same,outcome,[11],inactive
same,outcome,[3],inactive
same,outcome,[4],inactive
same,outcome,[5],inactive
same,outcome,[6],inactive
same,outcome,[7],inactive
same,outcome,[9],inactive
same,outcome,[10],inactive
O=C(N[C@H](c1ccccc1)[C@@H]1CN2CCC1CC2)c1c(Cl)ccc(C(F)(F)F)c1Cl,AC50,[12],44.5 µM (active)
same,AC50,[1],14.3 µM (active)
same,outcome,[2],inactive
same,AC50,[3],19 µM (active)
same,outcome,[4],inactive
same,AC50,[5],29.7 µM (active)
same,AC50,[6],44.2 µM (active)
same,AC50,[7],14.5 µM (active)
same,outcome,[8],inactive
same,AC50,[13],27.4 µM (active)
same,AC50,[9],29.7 µM (active)
same,AC50,[10],17.3 µM (active)
CC(C)COC(=O)c1ccccc1C(=O)OCC(C)C,AC50,[1],37 µM (active)
same,AC50,[2],20 µM (active)
same,AC50,[11],32.3 µM (active)
same,AC50,[3],31.5 µM (active)
same,outcome,[4],inactive
same,AC50,[5],31.5 µM (active)
same,outcome,[6],inactive
same,outcome,[7],inactive
same,outcome,[14],inactive
same,outcome,[13],inactive
same,outcome,[9],inactive
same,outcome,[10],inactive
CN(C)c1ccccc1,outcome,[15],inactive
same,outcome,[12],inactive
same,outcome,[1],inactive
same,outcome,[2],inactive
same,outcome,[11],inactive
same,outcome,[3],inactive
same,outcome,[4],inactive
same,outcome,[5],inactive
same,outcome,[6],inactive
same,outcome,[7],inactive
same,outcome,[13],inactive
same,outcome,[9],inactive
same,outcome,[10],inactive
C[C@]12C=CC3=C4CCC(=O)C=C4CC[C@H]3[C@@H]1CC[C@@H]2O,outcome,[12],inactive
same,outcome,[1],inactive
same,outcome,[2],inactive
same,outcome,[3],inactive
same,outcome,[4],inactive
same,AC50,[5],7.77 µM (active)
same,AC50,[6],10.2 µM (active)
same,AC50,[7],7.2 µM (active)
same,outcome,[14],inactive
same,outcome,[8],inactive
same,outcome,[9],inactive
same,AC50,[10],16 µM (active)
c1ccc2c(c1)oc1ccccc12,outcome,[15],inactive
same,outcome,[1],inactive
same,outcome,[2],inactive
same,outcome,[3],inactive
same,outcome,[4],inactive
same,outcome,[5],inactive
same,outcome,[6],inactive
same,outcome,[7],inactive
same,outcome,[14],inactive
same,outcome,[13],inactive
same,outcome,[9],inactive
same,outcome,[10],inactive
Oc1ccccc1Cl,outcome,[12],inactive
same,outcome,[1],inactive
same,outcome,[2],inactive
same,outcome,[3],inactive
same,outcome,[4],inactive
same,outcome,[5],inactive
same,outcome,[6],inactive
same,outcome,[7],inactive
same,outcome,[14],inactive
same,outcome,[8],inactive
same,outcome,[9],inactive
same,outcome,[10],inactive
C1=Cc2cccc3cccc1c23,outcome,[15],inactive
same,outcome,[12],inactive
same,outcome,[1],inactive
same,outcome,[2],inactive
same,outcome,[3],inactive
same,outcome,[4],inactive
same,outcome,[5],inactive
same,outcome,[6],inactive
same,outcome,[7],inactive
same,outcome,[8],inactive
same,outcome,[13],inactive
same,outcome,[9],inactive
same,outcome,[10],inactive
ClCCOCCCl,outcome,[15],inactive
same,outcome,[1],inactive
same,outcome,[2],inactive
same,outcome,[3],inactive
same,outcome,[4],inactive
same,outcome,[5],inactive
same,outcome,[6],inactive
same,outcome,[7],inactive
same,outcome,[13],inactive
same,outcome,[9],inactive
same,outcome,[10],inactive
Cc1cccc(N)c1N,AC50,[15],30.3 µM (active)
same,outcome,[1],inactive
same,outcome,[2],inactive
same,AC50,[11],25.9 µM (active)
same,outcome,[3],inactive
same,outcome,[4],inactive
same,outcome,[5],inactive
same,outcome,[6],inactive
same,outcome,[7],inactive
same,outcome,[14],inactive
same,outcome,[13],inactive
same,outcome,[9],inactive
same,outcome,[10],inactive
